Several values for one entry are separate records, joined by “and”; a condition that tells them apart may be missing. Equal entries are not always repeated. Out of some 5,500 compounds screened, about 2,000 (36%) were called active. Another 18% or so got no clear call; they are omitted. Cut-off read from the data, not from the text of the source: active = normalized growth mostly below about 0.91 (no sharp cut-off); inconclusive = no clear call, values can overlap the other calls; inactive = mostly above about 0.92. The list shows a part of the results.
Experiment: chemical genetic growth profiling, strain panel (AID 1159580);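 note: tested at 20 µM; growth read once vehicle control cultures reached saturation at 30 °C; 1 = growth at the plate median or of vehicle wells; lower values mean less growth of the strain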
Conditions: S. cerevisiae deletion strains, growth OD
[1] = locus YMR263W, strain SAP30, stronger effect = lower value
[2] = locus YMR307W, strain GAS1, stronger effect = lower value
[3] = locus YNL128W, strain TEP1, stronger effect = lower value
[4] = locus YNL153C, strain GIM3, stronger effect = lower value

Measured: normalized growth

COc1c2ccccc2nc2occc12
0.873 (inactive) and 0.874 (active): locus YJL095W, strain BCK1, stronger effect = lower value
active: locus YBR009C, strain hhf1, stronger effect = lower value 0.867 | locus YCL016C, strain dcc1, stronger effect = lower value 0.9 | locus YCL069W, strain vba3, stronger effect = lower value 0.882 | locus YDL192W, strain arf1, stronger effect = lower value 0.89 | locus YDR101C, strain arx1, stronger effect = lower value 0.876 | locus YDR195W, strain ref2 1.32 [resistant] | locus YDR502C, strain sam2, stronger effect = lower value 0.918 | locus YER015W, strain faa2, stronger effect = lower value 0.923 | locus YER155C, strain BEM2 (second series), stronger effect = lower value 0.648 | locus YGL086W, strain mad1, stronger effect = lower value 0.907 | locus YGL240W, strain doc1, stronger effect = lower value 0.791 | locus YGR135W, strain pre9, stronger effect = lower value 0.888 | locus YGR252W, strain gcn5, stronger effect = lower value 0.728 | locus YHR142W, strain chs7, stronger effect = lower value 0.842 | locus YHR200W, strain rpn10, stronger effect = lower value 0.882 | locus YJL164C, strain tpk1, stronger effect = lower value 0.907 | locus YJL166W, strain qcr8, stronger effect = lower value 0.901 | locus YKR001C, strain vps1, stronger effect = lower value 0.766 | locus YLL001W, strain dnm1, stronger effect = lower value 0.872 | locus YLR320W, strain mms22, stronger effect = lower value 0.871 | locus YLR330W, strain CHS5, stronger effect = lower value 0.917 | locus YLR371W, strain rom2, stronger effect = lower value 0.81 | locus YLR418C, strain cdc73, stronger effect = lower value 0.744 | locus YML032C, strain rad52, stronger effect = lower value 0.786 | locus YMR058W, strain fet3, stronger effect = lower value 0.894 | locus YNL071W, strain lat1, stronger effect = lower value 0.914 | locus YNL248C, strain rpa49, stronger effect = lower value 0.75 | locus YOL147C, strain pex11, stronger effect = lower value 0.924 | locus YOR001W, strain rrp6, stronger effect = lower value 0.89 | locus YOR083W, strain WHI5, stronger effect = lower value 0.852 | locus YOR106W, strain vam3, stronger effect = lower value 0.824 | locus YOR184W, strain ser1, stronger effect = lower value 0.855 | locus YOR270C, strain vph1, stronger effect = lower value 0.73 | locus YOR290C, strain snf2, stronger effect = lower value 0.858 | locus YPL051W, strain arl3, stronger effect = lower value 0.892 | locus YPL078C, strain atp4, stronger effect = lower value 0.842 | locus YPL106C, strain sse1, stronger effect = lower value 0.826 | strain wtn01, stronger effect = lower value 0.894
inactive: locus YAL013W, strain DEP1, stronger effect = lower value 0.918 | locus YAL021C, strain ccr4, stronger effect = lower value 0.943 | locus YAL026C, strain drs2, stronger effect = lower value 0.914 | locus YAL030W, strain snc1, stronger effect = lower value 0.971 | locus YBL061C, strain skt5, stronger effect = lower value 0.956 | locus YBR021W, strain FUR4, stronger effect = lower value 0.993 | locus YBR023C, strain chs3, stronger effect = lower value 0.926 | locus YBR171W, strain sec66, stronger effect = lower value 0.942 | locus YBR229C, strain ROT2, stronger effect = lower value 1 | locus YBR231C, strain swc5, stronger effect = lower value 0.969 | locus YBR279W, strain paf1, stronger effect = lower value 0.949 | locus YCL011C, strain gbp2, stronger effect = lower value 0.913 | locus YCL029C, strain bik1, stronger effect = lower value 0.953 | locus YCR088W, strain abp1, stronger effect = lower value 0.991 | locus YDL005C, strain med2, stronger effect = lower value 0.972 | locus YDL035C, strain GPR1, stronger effect = lower value 0.929 | locus YDL040C, strain nat1, stronger effect = lower value 0.982 | locus YDL074C, strain BRE1, stronger effect = lower value 0.867 | locus YDL101C, strain DUN1, stronger effect = lower value 0.934 | locus YDL185W, strain tfp1, stronger effect = lower value 0.99 | locus YDR001C, strain nth1, stronger effect = lower value 0.966 | locus YDR069C, strain doa4, stronger effect = lower value 0.942 | locus YDR137W, strain rgp1, stronger effect = lower value 0.93 | locus YDR159W, strain sac3, stronger effect = lower value 0.931 | locus YDR162C, strain NBP2, stronger effect = lower value 0.926 | locus YDR297W, strain sur2, stronger effect = lower value 0.97 | locus YDR318W, strain mcm21, stronger effect = lower value 0.928 | locus YDR334W, strain swr1, stronger effect = lower value 0.945 | locus YDR335W, strain msn5, stronger effect = lower value 0.938 | locus YDR388W, stronger effect = lower value 0.993 | locus YDR392W, strain spt3, stronger effect = lower value 0.767 | locus YEL003W, strain gim4, stronger effect = lower value 0.941 | locus YEL037C, strain rad23, stronger effect = lower value 0.954 | locus YEL061C, strain CIN8 (second series), stronger effect = lower value 0.976 | locus YEL061C, strain CIN8, stronger effect = lower value 0.993 | locus YER016W, strain bim1, stronger effect = lower value 0.981 | locus YER110C, stronger effect = lower value 0.937 | locus YER111C, strain swi4, stronger effect = lower value 0.981 | locus YER155C, strain BEM2, stronger effect = lower value 1.02 | locus YER167W, strain BCK2, stronger effect = lower value 0.941 | locus YFR010W, strain ubp6, stronger effect = lower value 0.919 | locus YGL078C, strain dbp3, stronger effect = lower value 0.944 | locus YGL167C, strain pmr1, stronger effect = lower value 0.949 | locus YGL173C, strain kem1, stronger effect = lower value 0.941 | locus YGL227W, strain vid30, stronger effect = lower value 0.989 | locus YGL248W, strain PDE1, stronger effect = lower value 0.929 | locus YGL253W, strain hxk2, stronger effect = lower value 0.946 | locus YHR013C, strain ard1, stronger effect = lower value 0.967 | locus YHR027C, strain rpn1, stronger effect = lower value 0.932 | locus YHR030C, strain SLT2, stronger effect = lower value 1 and 0.88 | locus YHR079C, strain IRE1 (second series), stronger effect = lower value 0.994 | locus YHR079C, strain IRE1, stronger effect = lower value 0.868 | locus YHR094C, strain hxt1, stronger effect = lower value 1.01 | locus YHR129C, strain ARP1, stronger effect = lower value 0.967 | locus YIL066C, strain RNR3, stronger effect = lower value 0.91 | locus YIL073C, strain SPO22, stronger effect = lower value 0.939 | locus YIL125W, strain kgd1, stronger effect = lower value 0.981 | locus YIR030C, strain dcg1, stronger effect = lower value 0.992 | locus YJL092W, strain hpr5, stronger effect = lower value 0.954 | locus YJL095W, strain BCK1 (second series), stronger effect = lower value 0.968 | locus YJL115W, strain asf1, stronger effect = lower value 0.947 | locus YJL129C, strain trk1, stronger effect = lower value 1.02 | locus YJL134W, strain LCB3, stronger effect = lower value 1.01 | locus YJL154C, strain vps35, stronger effect = lower value 0.979 | locus YJL168C, strain set2, stronger effect = lower value 0.991 | locus YJL187C, strain SWE1 (second series), stronger effect = lower value 0.927 | locus YJL187C, strain SWE1, stronger effect = lower value 0.968 | locus YJR066W, strain TOR1, stronger effect = lower value 0.894 | locus YKL009W, strain mrt4, stronger effect = lower value 0.881 | locus YKL068W, stronger effect = lower value 1.02 | locus YKL085W, strain MDH1 (second series), stronger effect = lower value 0.984 | locus YKL085W, strain MDH1, stronger effect = lower value 0.984 | locus YKL160W, strain elf1, stronger effect = lower value 0.917 | locus YKR026C, strain gcn3, stronger effect = lower value 0.982 | locus YKR091W, strain srl3, stronger effect = lower value 0.969 | locus YLL026W, stronger effect = lower value 0.974 | locus YLL041C, strain sdh2, stronger effect = lower value 0.963 | locus YLR027C, strain aat2, stronger effect = lower value 0.946 | locus YLR039C, strain RIC1, stronger effect = lower value 0.925 | locus YLR058C, strain SHM2, stronger effect = lower value 0.957 | locus YLR102C, strain apc9, stronger effect = lower value 1 | locus YLR113W, strain HOG1, stronger effect = lower value 0.872 | locus YLR221C, strain rsa3, stronger effect = lower value 0.927 | locus YLR258W, strain gsy2, stronger effect = lower value 0.938 | locus YLR262C, strain YPT6 (second series), stronger effect = lower value 0.884 | locus YLR262C, strain YPT6, stronger effect = lower value 1.04 | locus YLR268W, strain sec22, stronger effect = lower value 0.896 | locus YLR342W, strain FKS1, stronger effect = lower value 0.974 | locus YLR357W, strain rsc2, stronger effect = lower value 1.04 | locus YLR370C, strain arc18, stronger effect = lower value 0.967 | locus YLR384C, strain iki3, stronger effect = lower value 0.981 | locus YML016C, strain PPZ1, stronger effect = lower value 0.975 | locus YML120C, strain ndi1, stronger effect = lower value 0.915 | locus YML124C, strain tub3, stronger effect = lower value 0.978 | locus YMR078C, strain ctf18, stronger effect = lower value 0.974 | locus YMR125W, strain sto1, stronger effect = lower value 0.983 | locus YMR129W, stronger effect = lower value 0.975 | locus YMR205C, strain PFK2, stronger effect = lower value 0.938 | locus YMR223W, strain ubp8, stronger effect = lower value 0.912 | locus YMR231W, strain pep5, stronger effect = lower value 0.994 | [1] 0.952 | [2] 1.15 | locus YNL067W, strain RPL9B, stronger effect = lower value 0.951 | [3] 0.952 | [4] 0.889 | locus YNL183C, strain NPR1, stronger effect = lower value 0.865 | locus YNL209W, strain ssb2, stronger effect = lower value 0.952 | locus YNL233W, strain BNI4, stronger effect = lower value 0.888 | locus YNL250W, strain rad50, stronger effect = lower value 0.963 | locus YNL271C, strain bni1, stronger effect = lower value 0.985 | locus YNL298W, strain CLA4, stronger effect = lower value 0.909 | locus YNL307C, strain MCK1, stronger effect = lower value 0.908 | locus YNL322C, strain KRE1 (second series), stronger effect = lower value 0.982 | locus YNR049C, strain mso1, stronger effect = lower value 0.983 | locus YNR052C, strain pop2, stronger effect = lower value 0.955 | locus YOL012C, strain htz1 1.22 | locus YOR061W, strain CKA2, stronger effect = lower value 0.962 | locus YOR069W, strain VPS5, stronger effect = lower value 0.985 | locus YOR070C, strain gyp1, stronger effect = lower value 0.965 | locus YOR080W, strain dia2, stronger effect = lower value 0.962 | locus YOR136W, strain idh2, stronger effect = lower value 0.978 | locus YOR144C, strain elg1, stronger effect = lower value 0.97 | locus YOR231W, strain MKK1, stronger effect = lower value 0.861 | locus YOR265W, strain rbl2, stronger effect = lower value 0.98 | locus YOR316C, strain cot1, stronger effect = lower value 1.02 | locus YPL240C, strain hsp82, stronger effect = lower value 0.973 | locus YPL256C, strain CLN2, stronger effect = lower value 0.981 | locus YPR119W, strain clb2, stronger effect = lower value 1 | locus YPR141C, strain kar3, stronger effect = lower value 1.04 | locus YPR163C, strain tif3, stronger effect = lower value 0.925 | locus YPR167C, strain met16, stronger effect = lower value 0.953

COc1c2c(nc3ccccc13)OC(C(C)(O)CO)C2 (stereo not given)
inactive: locus YAL040C, strain CLN3, stronger effect = lower value 1.01 | locus YCL061C, strain MRC1 (second series), stronger effect = lower value 1.01 | locus YDR363W, strain ESC2, stronger effect = lower value 0.993 | locus YER002W, strain NOP16, stronger effect = lower value 1.01 | locus YJR075W, strain HOC1, stronger effect = lower value 0.994 | [1] 0.998 | [2] 1.01 | [3] 1.02 | [4] 1.04 | locus YNL175C, strain NOP13, stronger effect = lower value 1.01 | locus YNL197C, strain WHI3, stronger effect = lower value 1.01 | locus YNL224C, strain SQS1, stronger effect = lower value 1.01 | locus YOR083W, strain WHI5 (second series), stronger effect = lower value 1 | locus YPL055C, strain LGE1, stronger effect = lower value 0.99 | locus YPL241C, strain CIN2, stronger effect = lower value 1
